High-throughput results from PubChem BioAssay.
Shown are actives, neighbours in structure and some others; about 9% of the full set was active somewhere.
HPGD block: qHTS Assay for Inhibitors of HPGD (15-Hydroxyprostaglandin Dehydrogenase) | 15-hydroxyprostaglandin dehydrogenase [NAD(+)] (Homo sapiens), P15428 | purified HPGD, NADH fluorescence kinetic, PGE2 substrate | Potency, µM, inactives show top-dose activity change, negative = inhibition, actives largely listed as inhibitors | 4.3% of 150,000 active; active means well fitted inhibition curve with a large enough effect, not every such curve was filed as active; inconclusive means small, poorly fitted or top-dose-only effect, or another doubt; inactive means no such curve, though single readings can be large or run the other way; further: on the % scale 0 is the no-effect control and ±100 the full control effect
Target sequence (P15428 whole entry, looked up): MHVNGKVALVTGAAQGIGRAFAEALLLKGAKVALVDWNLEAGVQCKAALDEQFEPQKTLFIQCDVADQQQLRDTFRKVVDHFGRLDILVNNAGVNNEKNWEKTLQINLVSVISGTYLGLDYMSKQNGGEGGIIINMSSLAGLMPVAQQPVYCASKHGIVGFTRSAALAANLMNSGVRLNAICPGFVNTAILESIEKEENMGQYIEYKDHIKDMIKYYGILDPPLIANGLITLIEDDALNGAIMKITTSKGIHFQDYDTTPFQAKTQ
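20 nM HPGD preincubated 15 min at room temperature with compound in 50 mM Tris-HCl pH 8, 0.01% Tween 20. Started with 1 mM NAD+ and 30 uM prostaglandin E2; NADH fluorescence (360/450 nm) read 5 times over 30-s intervals, last minus first.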
Luc counter: Counterscreen for Luciferase (Kinase-Glo TM) Inhibition. Luciferin 4-monooxygenase (Photuris pensylvanica), Q27757. Kinase-Glo luciferase, ATP luminescence, 8 min. Potency, µM (titrated, usually from 38.3 µM), for the others: at the highest dose activity change, negative = inhibition, hits mostly inhibitors. 0.28% of 200,000 active; further: on the % scale 0 is the no-effect control and ±100 the full control effect; nearly all actives have a fitted effect of over 60% in size
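Luminescence was the read-out, taken after 8-minute incubation at ambient temperature. Luciferase turned over luciferin with 10 uM ATP in imidazole pH 7.2 buffer containing KCl, MgCl2, Tween 20 and BSA.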
HTT aggregate: qHTS Multiplex Assay to Identify Dual Action Probes in a Cell Model of Huntington: Aggregate Formation (GFP). PC12 HttQ103-GFP aggregates, Acumen cytometry, 40 h. Potency, µM (series often up to 46.1 µM), for inactives: at the top dose activity change, negative = inhibition, actives largely listed as inhibitors. 1.1% of 220,000 active; further: on the % scale 0 is the no-effect control and ±100 the full control effect; nearly all actives have a fitted effect of over 60% in size
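Compounds (qHTS titration) were added to PC12 cells expressing an ecdysone-driven HTT exon 1 Q103–GFP fusion after induction with 100 nM tebufenozide. Aggregate formation was measured as GFP objects in cell lysates.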
Lamin A splicing: qHTS Assay for Modulators of Lamin A Splicing; HeLa LMNA splicing GFP/RFP minigene ratio, 48 h; Potency, µM (series often up to 46.1 µM), inactives show top-dose ratio change, negative = inhibition, actives largely listed as inhibitors; 0.01% of 200,000 active; active means well fitted inhibition curve with a large enough effect in the signal ratio, with a control signal flat, not every such curve was filed as active; inconclusive means small, poorly fitted or top-dose-only effect, or effect the other way, or a change in a side signal; the % refers to the signal ratio; further: on the % scale 0 is the no-effect control and ±100 the full control effect
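S3 HeLa stable clones carrying a lamin A-EGFP splicing minigene plus DsRed2 were seeded at 600 cells/well in Opti-MEM with 2% FBS, pin-dosed and incubated 48 h at 37°C. Acumen cytometry (488 nm) gave the GFP/RFP total-intensity ratio.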
HTT cytoprotect: qHTS Multiplex Assay to Identify Dual Action Probes in a Cell Model of Huntington: Cytoprotection (ATP) | PC12 HTT-Q103 induced, cytoprotection, ATP luminescence, 40 h | Potency, µM (titrated, usually from 56.4 µM), inactives show cytoprotection (ATP increase), usual class: activators | 0.14% of 230,000 active | AID 1471, 2008; further: % of control where 0% means no effect; nearly all actives have a fitted effect of over 45% in size
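PC12 cells stably carrying ecdysone-inducible Htt exon 1 (Q103)–GFP were induced with 100 nM tebufenozide (final) alongside library compounds in a dose series. Cytoprotection was scored as retained ATP by ATPlite luminescence.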
ALDH1A1 inh: qHTS Assay for Inhibitors of Aldehyde Dehydrogenase 1 (ALDH1A1) | Aldehyde dehydrogenase 1A1 (Homo sapiens), P00352 | Purified ALDH1A1, NADH fluorescence, propionaldehyde substrate | Potency, µM (series often up to 75.3 µM), for the others: at the top dose activity, negative = inhibition, usual class: inhibitors | 7.3% of 220,000 active; active means well fitted inhibition curve with a large enough effect, not every such curve was filed as active; inconclusive means small, poorly fitted or top-dose-only effect, or another doubt; inactive means no such curve, though single readings can be large or run the other way;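 further: plate controls were no enzyme wells and a reference inhibitor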
Target sequence (P00352 whole entry, looked up): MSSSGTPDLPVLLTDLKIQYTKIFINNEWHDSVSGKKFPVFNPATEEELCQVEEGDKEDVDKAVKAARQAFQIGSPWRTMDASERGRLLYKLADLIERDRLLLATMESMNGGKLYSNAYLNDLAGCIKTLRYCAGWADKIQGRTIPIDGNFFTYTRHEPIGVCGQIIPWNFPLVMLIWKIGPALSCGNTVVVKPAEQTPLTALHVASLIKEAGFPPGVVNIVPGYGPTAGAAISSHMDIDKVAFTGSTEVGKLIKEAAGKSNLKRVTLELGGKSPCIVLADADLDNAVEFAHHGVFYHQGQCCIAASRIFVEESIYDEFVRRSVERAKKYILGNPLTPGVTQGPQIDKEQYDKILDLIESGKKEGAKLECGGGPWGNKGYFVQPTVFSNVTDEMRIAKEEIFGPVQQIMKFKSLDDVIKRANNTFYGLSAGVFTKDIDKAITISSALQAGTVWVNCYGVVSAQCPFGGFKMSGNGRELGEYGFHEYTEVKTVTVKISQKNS
* = called active by the depositor; ? = inconclusive; / = no result shown; [ ] = dose if it differs, or a comment. Unless noted, the call rests on the fitted dose curve; in most records, active means well fitted curve in the direction sought with a large enough effect; inconclusive means small, poorly fitted or top-dose-only effect, or another doubt; inactive means no such curve, though single readings can be large; an effect the other way counts as inactive or inconclusive. Potency means the concentration at half of the fitted maximal effect.

SMILES	HPGD block	Luc counter	HTT aggregate	Lamin A splicing	HTT cytoprotect	ALDH1A1 inh
COc1cccc(N=CC2=C(O)CCCC2=O)c1	/	-5%	-5%	9%[46 µM]	-33%	-11%
O=c1c2ccccc2nc2n1C(CSCc1ccc(Cl)cc1)CS2 (configuration not stated)	-12%	1%	11µM*	?	-2%[10 µM]	?
CN(C)C(CNC(=O)c1ccc(NC(=O)CC#N)cc1)c1ccccc1 (configuration not stated)	/	-3%	-3%	-18%[9.22 µM]	-44%	-9%
N#CC1=C(N)Oc2cc(N)ccc2C1c1ccsc1 (configuration not stated)	-2%	1%	-22%	4%	/	7%
CC1CCCC(NC(=O)CNC(=S)N(Cc2ccccc2)Cc2cccs2)C1C (configuration not stated)	/	1%	?	27%[9.22 µM]	-47%	13µM*
NNC(=O)/C=C/c1ccc(Cl)cc1Cl	/	5%	-21%	-17%[46 µM]	-97%	13µM*
CC1CCC2(CC1)NC(=S)N(C(C)(C)C)N2 (configuration not stated)	/	/	-10%[9.22 µM]	/	-11%[10 µM]	/
CCOc1ccc2ccccc2c1/C=N/n1cncn1	32µM*	-1%	12%	15%	0%	?
O=C(COc1ccc(Cl)cc1Cl)NCCSc1ccc(Cl)cc1	-15%	-3%	-15%	-9%	-4%	-1%
O=C1CN(C(=O)CNCc2ccccc2Cl)c2ccccc2N1	/	/	-1%[9.22 µM]	/	-4%[10 µM]	20µM*
CN(C)c1ccc(/C=C/c2cc[n+](C)cc2)cc1	-6%	-14%	2.5µM*	?	-70%	14µM*
Cc1ccccc1OCCSc1nnc(-c2ccncc2)n1C	-8%	-2%	-2%	-5%	4%	7%
Cc1nc2ccccc2n1C(=O)c1cc(-c2ccc(Br)cc2)nc2ccccc12	-20%	4%	-11%	4%	-50%	-12%
O=C(CC(O)(c1ccccc1)C(F)(F)C(F)F)c1cccs1 (configuration not stated)	-9%	3%	-1%	18%	-1%	3%
Cc1nn2c([nH]c(=O)c3ccccc32)c1C=O	16µM*	-4%	12%	16%	-9%	-1%
COc1ccccc1N(CC(=O)Nc1cccnc1)S(=O)(=O)c1ccccc1	14µM*	-5%	-4%	7%	-21%	?
CCOc1c(Cl)cc(C2NC(=O)NC(C)=C2C(=O)NCc2ccccc2)cc1OC (configuration not stated)	-5%	0%	13%	-6%	-7%	3%
O=C(Cc1ccccc1)N/N=C/c1cc(Br)c(Br)o1	-3%	-1%	1%	13%	4%	-3%
O=C(c1ccccc1)c1ccc(OCCOCCN2CCN(Cc3ccccc3)CC2)cc1	/	-1%	/	-1%[46 µM]	/	18µM*
COc1ccccc1CNC(=S)NCCc1ccccc1	-12%	2%	-4%	?	3.2µM*	-3%
Cc1ccc(S(=O)(=O)NCCC(=O)Nc2ccc3c(c2)OCO3)cc1	-4%	-2%	-6%	3%	21%[4.97 µM]	-2%
O=C(c1ccc(C(=O)N2CCOCC2)s1)N1CCOCC1	20µM*	-1%	-1%	17%	-7%	4%
CCCCCCN(C(=O)CCCCCN1C(=O)NC(C2CC2)C(C(=O)OCc2ccccc2)=C1C)C(C(=O)NCCCC)c1ccc(OCC(=O)OC)c(C(=O)OC)c1 (configuration not stated)	-17%	-3%	/	/	-2%	13µM*
Cc1ccc2[nH]c(=O)c(CN(CC3CCCO3)C(=S)Nc3ccccc3)cc2c1 (configuration not stated)	-20%	-1%	-15%	-15%	-9%[10 µM]	14µM*
CC1=CC(=C(C#N)C#N)C=C(C)N1CCC(C)C	/	-2%	-20%	?	14%	28µM*
SMILES	HPGD block	Luc counter	HTT aggregate	Lamin A splicing	HTT cytoprotect	ALDH1A1 inh
N#C/C(C(=O)NCc1ccccc1)=C1/N=C(NC(=O)c2cccs2)c2ccccc21	-21%	1%	-8%	-7%	13%[10 µM]	-15%
CC(C)C(=O)Nc1ccc(C(=O)N2CCCCCC2)cc1	2µM*	-4%	8%	6%	1%	0%
O=C(C(Cc1ccccc1)n1cccc1)N1CCN(Cc2ccccc2)CC1 (configuration not stated)	-1%	3%	?	-9%	-6%	?
c1ccc(-c2nnc3ccc(N4CCCC4)nn23)cc1	-10%	2%	-19%	-17%	-1%[10 µM]	-1%
Cc1noc2ncnc(N3CCCCC3)c12	/	-1%	9%[9.22 µM]	/	-5%	32µM*
CC(C)[C@H](NC(=O)c1ccco1)C(=O)OCC(=O)N1CC(=O)Nc2ccccc21	/	3%	25%	2%[46 µM]	-20%	14µM*
O=C(O)c1cc(Cl)cc(Cl)c1	-4%	/	/	/	-5%	-9%
O=C1CCN(c2ccc([N+](=O)[O-])cc2F)CC1	/	-2%	-4%	1%[46 µM]	3%[10 µM]	8.9µM*
Nc1ncnc2c1ncn2[C@@H]1O[C@@H](COP(=O)(O)OP(=O)(O)OP(=O)(O)OP(=O)(O)OC[C@@H]2O[C@@H](n3cnc4c(N)ncnc43)[C@@H](O)[C@H]2O)[C@H](O)[C@@H]1O	/	/	/	/	-16%[1.9 µM]	/
CCCN=Cc1ccc(O)cc1	/	0%	2%	?	-3%[10 µM]	8.9µM*
COc1ccccc1CNc1ncnc2ccc(-c3cccc(NS(C)(=O)=O)c3)cc12	/	/	/	?	-256%	?
CC1(C)Cc2nc3sc4c(=O)n(CC(=O)NCc5ccco5)cnc4c3cc2CO1	?	1%	-4%	-18%	-20%[0.074 µM]	22µM*
CCCCCC(=O)NN1C(=S)N(c2ccc(OC)cc2)C(=O)C1CC(=O)Nc1ccccc1 (configuration not stated)	/	/	-3%[9.22 µM]	/	10%[10 µM]	/
O=C(CSc1nnc2c3ccccc3c3ccccc3c2n1)Nc1ccccc1	-10%	2%	15%	4%	25%	0%
Cc1ccc(-c2n[nH]c(=O)c3ccccc23)cc1S(=O)(=O)NCCO	14µM*	-4%	-2%	-22%	4%	7%
CCCCC[C@H](O)/C=C/[C@H]1OC(=O)C[C@H](O)[C@@H]1C/C=C\CCCC(=O)O	-7%	-2%	/	/	10%	?
CCC(CC)C(=O)OCC(=O)NC12CC3CC(CC(C3)C1)C2	-18%	17%	-3%	6%	-13%	?
CC(C)NC(=O)NC(=O)CSc1nnc(COc2ccccc2Cl)o1	-5%	4%	7%	-4%	33%[10 µM]	0%
